Assay results published in PubChem BioAssay (NCI).
The panel holds about 83,000 compounds, 20% with a hit somewhere; the sample as a whole holds those more often.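 Interpretation: 100, growth as untreated; towards 0, rising growth inhibition; 0, no net growth; 0 to -100, cell death. Compounds scoring below 10 were considered active.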 Active and inactive are the calls of the source.

What was measured:
Assay in all cases: NCI-60 one-dose screen, 48 h (100 = growth as untreated, 0 = no growth, -100 = all killed)
Details in all cases: 10 µM unless noted
HCT-15 colon = system: HCT-15 colon
HT29 colon = system: HT29 colon
SNB-19 CNS = system: SNB-19 CNS
U251 CNS = system: U251 CNS
PC-3 prostate = system: PC-3 prostate
SK-MEL-5 melanoma = system: SK-MEL-5 melanoma
UACC-62 melanoma = system: UACC-62 melanoma
LOX IMVI melanoma = system: LOX IMVI melanoma
SK-MEL-28 melanoma = system: SK-MEL-28 melanoma
EKVX NSCLC = system: EKVX NSCLC
SN12C renal = system: SN12C renal
UO-31 renal = system: UO-31 renal
TK-10 renal = system: TK-10 renal
ACHN renal = system: ACHN renal
CAKI-1 renal = system: CAKI-1 renal
A498 renal = system: A498 renal
MOLT-4 leukemia = system: MOLT-4 leukemia
SK-MEL-2 melanoma = system: SK-MEL-2 melanoma
CCRF-CEM leukemia = system: CCRF-CEM leukemia

Measured: growth

O=C1NN(C(=O)c2ccc(Cl)cc2)C(c2ccccc2)=N/C1=C\c1cn(-c2ccccc2)nc1-c1ccccc1
inactive: HCT-15 colon 92.6% | HT29 colon 87.8% | SNB-19 CNS 90.7% | U251 CNS 92.4% | PC-3 prostate 94.8% | SK-MEL-5 melanoma 79.9% | UACC-62 melanoma 91% | LOX IMVI melanoma 97.6% | SK-MEL-28 melanoma 94.8% | EKVX NSCLC 81.4% | SN12C renal 93.2% | UO-31 renal 90.6% | TK-10 renal 102% | ACHN renal 98.5% | CAKI-1 renal 80.4% | A498 renal 69% | MOLT-4 leukemia 98.6%

O=C1/C(=C/c2ccc(Cl)cc2)CN(Cc2cn(CCNc3ccnc4cc(Cl)ccc34)nn2)C/C1=C\c1ccc(Cl)cc1
active: HCT-15 colon -82% | HT29 colon -100% | SNB-19 CNS -92.2% | U251 CNS -100% | PC-3 prostate -86.5% | SK-MEL-5 melanoma -100% | UACC-62 melanoma -87.1% | LOX IMVI melanoma -93% | SK-MEL-28 melanoma -100% | SK-MEL-2 melanoma -89% | SN12C renal -76.1% | UO-31 renal -97.1% | TK-10 renal -89% | ACHN renal -100% | CAKI-1 renal 6.59% | A498 renal -100% | CCRF-CEM leukemia -7.97% | MOLT-4 leukemia -20.7%

O=C(Nc1ccncc1)C(=O)c1cn(S(=O)(=O)c2ccccc2F)c2ccccc12
inactive: HCT-15 colon 31.7% | SNB-19 CNS 60.6% | U251 CNS 30.7% | PC-3 prostate 40.1% | SK-MEL-5 melanoma 13.5% | UACC-62 melanoma 32.3% | LOX IMVI melanoma 37% | SK-MEL-28 melanoma 61.5% | EKVX NSCLC 49.2% | SN12C renal 33.8% | UO-31 renal 52.9% | TK-10 renal 101% | ACHN renal 56.8% | CAKI-1 renal 35.6% | A498 renal 49.7% | MOLT-4 leukemia 39.1%
active: HT29 colon 7.48%

COc1ccc(-c2c(N)n[nH]c2-c2cc(OC)c(OC)c(OC)c2)cc1
inactive: HCT-15 colon 24.6% | SNB-19 CNS 35.9% | U251 CNS 23.5% | PC-3 prostate 40.9% | UACC-62 melanoma 25.7% | LOX IMVI melanoma 43.2% | SK-MEL-28 melanoma 50.4% | EKVX NSCLC 48% | SN12C renal 38.5% | UO-31 renal 27.3% | TK-10 renal 59.8% | ACHN renal 40% | CAKI-1 renal 57% | MOLT-4 leukemia 25.4%
active: HT29 colon 4.25% | SK-MEL-5 melanoma 0.844% | A498 renal -3.53%

O=C(Nc1ccncc1)C(=O)c1cn(S(=O)(=O)c2ccc(Cl)cc2)c2ccccc12
active: HT29 colon 2.91%
inactive: HCT-15 colon 26.6% | SNB-19 CNS 44.7% | U251 CNS 31.3% | PC-3 prostate 41.7% | SK-MEL-5 melanoma 17.1% | UACC-62 melanoma 30.7% | LOX IMVI melanoma 42.8% | SK-MEL-28 melanoma 46.4% | EKVX NSCLC 53.5% | SN12C renal 34% | UO-31 renal 42.1% | TK-10 renal 81.9% | ACHN renal 52.8% | CAKI-1 renal 44.9% | A498 renal 53.6% | MOLT-4 leukemia 48%

Nc1cc2c(cc1C(=O)c1cccc(F)c1)OCCO2
inactive: HCT-15 colon 93.9% | HT29 colon 100% | SNB-19 CNS 97.1% | U251 CNS 94% | PC-3 prostate 94.9% | SK-MEL-5 melanoma 109% | UACC-62 melanoma 104% | LOX IMVI melanoma 95.6% | SK-MEL-28 melanoma 105% | EKVX NSCLC 92.5% | SN12C renal 90.1% | UO-31 renal 68.8% | TK-10 renal 94% | ACHN renal 105% | CAKI-1 renal 88.4% | A498 renal 96.5%

CC(=O)Oc1cccc(S(=O)(=O)n2cc(C(=O)C(=O)Nc3ccncc3)c3ccccc32)c1
inactive: HCT-15 colon 80.1% | HT29 colon 86.1% | SNB-19 CNS 92.9% | U251 CNS 93.1% | PC-3 prostate 81.4% | SK-MEL-5 melanoma 73.5% | UACC-62 melanoma 70.8% | LOX IMVI melanoma 86.6% | SK-MEL-28 melanoma 104% | EKVX NSCLC 51.4% | SN12C renal 85.1% | UO-31 renal 75.3% | TK-10 renal 102% | ACHN renal 88% | CAKI-1 renal 67.5% | A498 renal 63.3% | MOLT-4 leukemia 90.9%

COc1ccc(S(=O)(=O)n2cc(C(=O)C(=O)Nc3ccncc3)c3ccccc32)cc1F
inactive: HCT-15 colon 84.2% | HT29 colon 83.9% | SNB-19 CNS 78.9% | U251 CNS 77.4% | PC-3 prostate 79.8% | SK-MEL-5 melanoma 73.5% | UACC-62 melanoma 65.5% | LOX IMVI melanoma 70.2% | SK-MEL-28 melanoma 92.2% | EKVX NSCLC 39.5% | SN12C renal 73.7% | UO-31 renal 81.8% | TK-10 renal 102% | ACHN renal 66.7% | CAKI-1 renal 55.3% | A498 renal 73.4%

O=C(Nc1cccc(-n2cc(-c3ccncc3)c(-c3ccc(Cl)c(O)c3)n2)c1)Nc1ccc(Cl)c(Cl)c1
active: PC-3 prostate 5.43% | SK-MEL-5 melanoma -40.2% | SK-MEL-2 melanoma -25.4% | TK-10 renal 7.16% | MOLT-4 leukemia 7.64%
inactive: HCT-15 colon 19.8% | HT29 colon 45.9% | SNB-19 CNS 30.3% | U251 CNS 12.4% | UACC-62 melanoma 14.9% | LOX IMVI melanoma 21.9% | SK-MEL-28 melanoma 24.6% | SN12C renal 18% | UO-31 renal 21% | ACHN renal 12.8% | CAKI-1 renal 22.5% | A498 renal 31.1% | CCRF-CEM leukemia 13.7%

Brc1ccc(-c2[nH]ncc2-c2c[nH]c3ccccc23)cc1
inactive: HCT-15 colon 94.9% | HT29 colon 109% | SNB-19 CNS 97% | U251 CNS 93.9% | PC-3 prostate 77.4% | SK-MEL-5 melanoma 100% | UACC-62 melanoma 91.7% | LOX IMVI melanoma 89.7% | SK-MEL-28 melanoma 107% | SK-MEL-2 melanoma 109% | SN12C renal 88.5% | UO-31 renal 57.4% | TK-10 renal 129% | ACHN renal 96.5% | CAKI-1 renal 86.7% | A498 renal 65.1% | CCRF-CEM leukemia 54.7% | MOLT-4 leukemia 70.3%

O=[N+]([O-])c1ccc(/C=C/C2(CCl)OCCO2)cc1
inactive: HCT-15 colon 109% | HT29 colon 92.5% | SNB-19 CNS 95.6% | U251 CNS 97.3% | PC-3 prostate 96.4% | SK-MEL-5 melanoma 104% | UACC-62 melanoma 89.8% | LOX IMVI melanoma 80.6% | SK-MEL-28 melanoma 112% | SK-MEL-2 melanoma 91.7% | SN12C renal 102% | UO-31 renal 95.3% | TK-10 renal 103% | ACHN renal 116% | A498 renal 113% | CCRF-CEM leukemia 62.4% | MOLT-4 leukemia 45.8%

C=C1CCC[C@]2(C)CCC[C@H](C)[C@@H](OC(C)=O)[C@@H]3OC(=O)C(=C)[C@@H]3C[C@H]1O2
inactive: HCT-15 colon 65.9% | HT29 colon 67.8% | SNB-19 CNS 88.9% | U251 CNS 72.5% | PC-3 prostate 53% | SK-MEL-5 melanoma 72.7% | UACC-62 melanoma 58% | LOX IMVI melanoma 72.2% | SK-MEL-28 melanoma 95.2% | EKVX NSCLC 77.3% | SN12C renal 68.5% | UO-31 renal 87.1% | TK-10 renal 109% | ACHN renal 80.1% | CAKI-1 renal 69.4% | A498 renal 68.7% | MOLT-4 leukemia 64%

O=C1NN(C(=O)c2ccc(Cl)cc2)C(c2ccccc2)=N/C1=C\c1ccc(F)cc1
inactive: HCT-15 colon 72.4% | HT29 colon 97.4% | SNB-19 CNS 78.8% | U251 CNS 40.1% | PC-3 prostate 81.4% | SK-MEL-5 melanoma 88.1% | UACC-62 melanoma 74% | LOX IMVI melanoma 88.3% | SK-MEL-28 melanoma 107% | EKVX NSCLC 90.7% | SN12C renal 78.1% | UO-31 renal 75.6% | TK-10 renal 109% | ACHN renal 83.2% | CAKI-1 renal 85.1% | A498 renal 73.1% | MOLT-4 leukemia 36.2%

COc1ccc(Nc2ncccc2C(=O)NCc2cn(Cc3cccc(Oc4ccccc4)c3)nn2)cc1
inactive: HCT-15 colon 32.2% | HT29 colon 12.6% | SNB-19 CNS 61.2% | U251 CNS 46.2% | PC-3 prostate 54.7% | SK-MEL-5 melanoma 16.3% | UACC-62 melanoma 35.3% | LOX IMVI melanoma 47.7% | SK-MEL-28 melanoma 63.3% | EKVX NSCLC 40.1% | SN12C renal 47.5% | UO-31 renal 40.9% | TK-10 renal 76.3% | ACHN renal 51.2% | CAKI-1 renal 42.3% | A498 renal 27.5% | MOLT-4 leukemia 48%

N=C(N)c1ccc(-c2ccc(-c3ccc(-c4cccs4)s3)s2)cc1
active: CCRF-CEM leukemia -47.8%
inactive: HCT-15 colon 101% | HT29 colon 95% | SNB-19 CNS 97.5% | U251 CNS 91.2% | PC-3 prostate 89% | SK-MEL-5 melanoma 91.4% | UACC-62 melanoma 93.3% | SK-MEL-28 melanoma 102% | SK-MEL-2 melanoma 108% | EKVX NSCLC 90.1% | SN12C renal 93.7% | UO-31 renal 93% | TK-10 renal 95.3% | ACHN renal 102% | CAKI-1 renal 106% | A498 renal 20.6% | MOLT-4 leukemia 98%

Nc1cc2c([nH]c[n+]2CC#CCCl)c(SCC#CCCl)n1
active: HCT-15 colon -43.3% | HT29 colon -50.3% | SNB-19 CNS -66.8% | U251 CNS -64.8% | PC-3 prostate -20.3% | SK-MEL-5 melanoma -93.3% | UACC-62 melanoma -91.5% | LOX IMVI melanoma -91% | SK-MEL-2 melanoma -30% | SN12C renal -10.9% | UO-31 renal -76.8% | TK-10 renal -4.18% | ACHN renal -34.7% | CAKI-1 renal 6.37% | A498 renal -52.1% | CCRF-CEM leukemia 8.89% | MOLT-4 leukemia -1.5%

c1ccc(-c2nc(N3CCNCC3)c3nc(-c4ccccc4)oc3n2)cc1
inactive: SK-MEL-5 melanoma 36.2% | SK-MEL-28 melanoma 101% | SK-MEL-2 melanoma 93.3% | EKVX NSCLC 74.3% | A498 renal 80.6%
active: HCT-15 colon -81.3% | HT29 colon -86.6% | SNB-19 CNS 5.98% | U251 CNS -93.5% | PC-3 prostate -62.3% | UACC-62 melanoma -92.8% | SN12C renal -92.2% | UO-31 renal -91.6% | TK-10 renal -85.3% | ACHN renal -99.2% | CAKI-1 renal -85.3% | MOLT-4 leukemia -34.6%

Cc1ccc(NS(=O)(=O)c2cc(C)ccc2C)cc1
inactive: HCT-15 colon 32.9% | HT29 colon 10.8% | SNB-19 CNS 53.1% | U251 CNS 36.8% | PC-3 prostate 57.6% | SK-MEL-5 melanoma 30.3% | UACC-62 melanoma 40% | LOX IMVI melanoma 41% | SK-MEL-2 melanoma 20.3% | EKVX NSCLC 55.4% | SN12C renal 60.8% | UO-31 renal 65.5% | TK-10 renal 58.5% | ACHN renal 70.7% | CAKI-1 renal 25.3% | A498 renal 38.7%
